{
  "source": "PubChem BioAssay (EPA / NIEHS)",
  "note": "Active and inactive are the calls of the source. How the source made its calls: active means hit-call score of the fitted dose curve at least 0.9, where 1 is the maximum; inactive means score below 0.9.",
  "data": [
    {"read-out": "ABC Transporter (ABCB11), ABCB11 (gene 8647)", "assay": "LTEA_HepaRG_ABCB11: Life Technologies and Expression Analysis (LTEA) Assay for ABC Transporter (ABCB11) using HepaRG (AID 2283463)", "conditions": "mRNA level, 48 h; actives raise or lower the signal", "procedure": "LTEA_HepaRG is a cell based, multiplexed-readout assay that uses HepaRG, a human liver cell line, with measurements taken at 48 hours after chemical dosing on a 96-well plate.LTEA_HepaRG_ABCB11 is one of 102 assay component(s) measured in the LTEA HepaRG cell culture assay. It is a marker of Steatosis/NR mediated transport.Data from the assay component LTEA_HepaRG_ABCB11 was analyzed into 1 endpoint. This assay endpoint, LTEA_HepaRG_ABCB11, was analyzed with bidirectional fitting relative to DMSO as the negative control and baseline of activity. Using a type of inducible reporter, measures of mRNA induction for gain or loss-of-signal activity can be used to understand regulation of transcription factor activity. To generalize the intended target to other relatable targets, this assay endpoint is annotated to the transporter intended target family, where the subfamily is ABC transporter.\nA total of 1060 chemcials from the ToxCast library were tested in eight-point concentration-response experiments. Cell culture and cytotoxicity assays were conducted at Thermo Fisher Scientific's Custom Services facility (Madison, WI). A single lot of human HepaRG cells (Thermo Fisher Scientific, Frederick, MD) was used for the cell culture experiments. 96-well format collagen type I coated plates of human HepaRG cells were prepared using established methods. Briefly, cryopreserved HepaRG cells were thawed, plated at a density of approximately 100,000 cells/well in HepaRG Thaw, Plate, and General Purpose media (HPRG770, Thermo Fisher Scientific), and incubated for 48 hours. 0.5% DMSO was selected as vehicle control to balance the requisite need of DMSO in HepaRG cultures to maintain differentiation (for example, baseline metabolism, proportions of hepatocytes vs. cholangiocytes), while enabling further hepatic receptor pathway activation (for example, PXR and CAR) in response to chemical exposure. 48 hours after plating, the culture medium was replaced with HepaRG Serum-Free Incudtion Media. Cells were exposed to each test chemical in duplicate and maintained in CO2 incubators for another 48 hours. Chemical plates were thawed to room temperature and 200x concentrations of treatment groups were prepared. 8-point conentration-reponse curves were made with the highest exposure at 100 uM, followed by half-log dilutions, all in 0.5% DMSO. Each test plate contained variouse controls, induction positive controls (1mM phenobarbital), cytotoxicity positive controls ([…] aflatoxin B1), vehicle controls (0.5% DMSO), and total lysis controls (0.5% DMSO). Cell morphology images were taken using an Essen IncuCyte FLR automated microscope, with six 96-well plates imaged in about 24 minutes. Images were captured and exported and JPEG files. Spent culture media was transfered to black-well plates for the LDH assay, and remaining media was sorted at -80 C for later use. Cells were treated with RLT buffer and frozen until shipped for gene expression analysis. Total RNA was isolated from the cell suspension in 75 uL of Buffer RLT (Qiagen, Germantown, MD 20874) by Quintiles/Expression Analysis (Durham, NC) using a custom isolation procedure. Total RNA from each plate well was transferred to a preamplification plate. Fluidigm's 96.96 Dynamic ArrayTM (Fluidigm, Amsterdam, the Netherlands) technology was used for gene expression analyses by quantitative reverse transcription polymerase chain reaction (qRT-PCR, performed by Quintiles/Expression Analysis, Durham, NC)89. Standard TaqManTM Assays (Applied Biosystems/ThermoFisher Scientific, Foster City, CA) were used to assess the expression of 93 genes selected based on their selectivity and sensitivity to important hepatic receptors known to be modulated by environmental chemicals; importance in human hepatocyte functionality; and hepatotoxicity. […]", "values": [
      {"smiles": "CON=C(C(=O)OC)c1ccccc1CON=C(C)c1cccc(C(F)(F)F)c1", "AC50": "85.5 µM (active)"},
      {"smiles": "COP(=O)(OC)C(O)C(Cl)(Cl)Cl", "note": "(stereo not given)", "outcome": "inactive"},
      {"smiles": "C#CC(C)(C)NC(=O)c1cc(Cl)cc(Cl)c1", "outcome": "inactive"},
      {"smiles": "CCOP(=O)(SC(C)CC)N1CCSC1=O", "note": "(stereo not given)", "outcome": "inactive"},
      {"smiles": "Nc1nc(N)nc(NC2CC2)n1", "outcome": "inactive"},
      {"smiles": "CN(C)[C@@H]1C(=O)C(C(N)=O)=C(O)[C@@]2(O)C(=O)C3=C(O)c4c(O)cccc4[C@@](C)(O)[C@H]3[C@H](O)[C@@H]12", "outcome": "inactive"},
      {"smiles": "CNC(=O)ON=C(C)SC", "AC50": "16.7 µM (active)"},
      {"smiles": "CC(Oc1cccc(Cl)c1)C(=O)O", "note": "(stereo not given)", "outcome": "inactive"},
      {"smiles": "CNc1cnn(-c2cccc(C(F)(F)F)c2)c(=O)c1Cl", "AC50": "20.1 µM (active)"},
      {"smiles": "CN(C)C(=O)Nc1cccc(C(F)(F)F)c1", "outcome": "inactive"},
      {"smiles": "CCCOc1nn(C(=O)NS(=O)(=O)c2ccccc2C(=O)OC)c(=O)n1C", "outcome": "inactive"},
      {"smiles": "CCc1cccc(C)c1N(C(=O)CCl)C(C)COC", "note": "(stereo not given)", "outcome": "inactive"},
      {"smiles": "CCc1cnc(C2=NC(C)(C(C)C)C(=O)N2)c(C(=O)O)c1", "note": "(stereo not given)", "outcome": "inactive"},
      {"smiles": "COP(=O)(OC)OC(Br)C(Cl)(Cl)Br", "note": "(stereo not given)", "outcome": "inactive"},
      {"smiles": "CC(C)=CC1C(C(=O)OCN2C(=O)C3=C(CCCC3)C2=O)C1(C)C", "note": "(stereo not given)", "outcome": "inactive"},
      {"smiles": "CCOP(=S)(OCC)Oc1ccc([N+](=O)[O-])cc1", "outcome": "inactive"},
      {"smiles": "O=C(O)c1cc(Oc2ccc(C(F)(F)F)cc2Cl)ccc1[N+](=O)[O-]", "outcome": "inactive"},
      {"smiles": "N#CSCSC#N", "AC50": "50 µM (active)"},
      {"smiles": "CCCCSP(=O)(SCCCC)SCCCC", "AC50": "73.9 µM (active)"},
      {"smiles": "CC1(C(=O)Nc2ccc(O)c(Cl)c2Cl)CCCCC1", "outcome": "inactive"},
      {"smiles": "O=c1ccc(=O)[nH][nH]1", "outcome": "inactive"},
      {"smiles": "CSc1nc(NC(C)C)nc(NC(C)C)n1", "AC50": "56.7 µM (active)"},
      {"smiles": "C=C(C)[C@H]1Cc2c(ccc3c2O[C@@H]2COc4cc(OC)c(OC)cc4[C@@H]2C3=O)O1", "AC50": "7.9 µM (active)"},
      {"smiles": "COP(=O)(OC)SCn1c(=O)oc2cc(Cl)cnc21", "AC50": "39.3 µM (active)"},
      {"smiles": "CC(C)[C@H](C(=O)O[C@H](C#N)c1cccc(Oc2ccccc2)c1)c1ccc(Cl)cc1", "outcome": "inactive"},
      {"smiles": "C#CCC1=C(C)C(OC(=O)C2C(C=C(C)C)C2(C)C)CC1=O", "note": "(stereo not given)", "outcome": "inactive"},
      {"smiles": "CCc1cccc(CC)c1N(COC)C(=O)CCl", "outcome": "inactive"},
      {"smiles": "CCC(CC)Nc1c([N+](=O)[O-])cc(C)c(C)c1[N+](=O)[O-]", "outcome": "inactive"},
      {"smiles": "COP(=O)(NC(C)=O)SC", "note": "(stereo not given)", "outcome": "inactive"},
      {"smiles": "C[N+]1(C)CCCCC1", "outcome": "inactive"},
      {"smiles": "CSC1=N[C@@](C)(c2ccccc2)C(=O)N1Nc1ccccc1", "AC50": "31.4 µM (active)"},
      {"smiles": "FC(F)C(F)(F)OCC(Cn1cncn1)c1ccc(Cl)cc1Cl", "note": "(stereo not given)", "AC50": "36.6 µM (active)"},
      {"smiles": "CCOP(=S)(OCC)SCCSCC", "outcome": "inactive"},
      {"smiles": "CCOP(=S)(OCC)Oc1cc(C)nc(C(C)C)n1", "outcome": "inactive"},
      {"smiles": "CC(C)N(C(=O)SCC(Cl)=C(Cl)Cl)C(C)C", "outcome": "inactive"},
      {"smiles": "CCCSP(=O)(OCC)Oc1ccc(Br)cc1Cl", "note": "(stereo not given)", "outcome": "inactive"},
      {"smiles": "CN1COCN(Cc2cnc(Cl)s2)C1=N[N+](=O)[O-]", "outcome": "inactive"},
      {"smiles": "C[Si](Cn1cncn1)(c1ccc(F)cc1)c1ccc(F)cc1", "AC50": "34.5 µM (active)"},
      {"smiles": "CCOP(=O)(OCC)Oc1cc(C)nc(C(C)C)n1", "outcome": "inactive"},
      {"smiles": "CC1=NNC(=O)N(/N=C/c2cccnc2)C1", "outcome": "inactive"}
    ]}
  ]
}
